Reference: PubChem BioAssay (NCI)
“And” between values parts separate entries of the source, which are not always exact repeats. Equal entries are not always repeated. Compounds without any hit were thinned out: in the full panel of roughly 79,000, 15% have a hit. The source made the active and inactive calls. No stated cut-off is given here; in the data, active means growth inhibition above about 70%; inactive means the rest.

What was measured:
[1] = NCI Yeast Anticancer Drug Screen. Data for the rad50 strain (AID 155);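 further: 0% = growth of vehicle-only cultures of the same strain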; settings: S. cerevisiae rad50 strain growth inhibition; at 50.0 µM; hits give high values
Summary of the method: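 Inhibition values express reduced yeast growth in compound-treated cultures relative to vehicle-treated controls.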

[2] = NCI Yeast Anticancer Drug Screen. Data for the mec2-1 strain (AID 157); settings: S. cerevisiae mec2-1 strain, at 50.0 µM, hits give high values
Summary of the method: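 Strain: mec2-1 (DNA repair/cell cycle alteration). Compound exposure, then growth measured; inhibition expressed relative to vehicle.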

[3] = NCI Yeast Anticancer Drug Screen. Data for the sgs1 mgt1 strain (AID 161);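 further: 0% = growth of cultures given vehicle only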; settings: S. cerevisiae sgs1 mgt1 strain, at 50.0 µM, hits give high values
Summary of the method: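 Inhibition of yeast growth, normalised to vehicle-treated controls, is reported for a strain bearing genetic alterations in DNA damage repair.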

[4] = NCI Yeast Anticancer Drug Screen. Data for the cln2 rad14 strain (AID 165);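 further: 0% = growth equal to vehicle treated cultures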; settings: S. cerevisiae cln2 rad14 strain, at 50.0 µM, hits give high values
Summary of the method: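 Compounds are applied to the cln2 rad14 yeast strain, and growth is then compared with that of vehicle-treated cultures to give inhibition.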

[5] = NCI Yeast Anticancer Drug Screen. Data for the bub3 strain (AID 167); settings: S. cerevisiae bub3 mutant strain, at 50.0 µM, hits give high values
Summary of the method: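 Steps: expose the mutant yeast strain to compound; grow alongside vehicle-treated cultures; measure growth; express inhibition against the vehicle cultures.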

[6] = NCI Yeast Anticancer Drug Screen. Data for the mlh1 rad18 strain (AID 175); settings: S. cerevisiae mlh1 rad18 strain growth inhibition; at 50.0 µM; hits give high values
Summary of the method: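 Read-out is yeast growth inhibition, calculated against vehicle-only controls. The compound was applied to a strain engineered with DNA damage repair alterations.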

Measured: growth inhibition

C(=C/[PH+](c1ccccc1)c1ccccc1)/[PH+](c1ccccc1)c1ccccc1.[C-]#[O+].[C-]#[O+].[C-]#[O+].[C-]#[O+].[C-]#[O+].[Mo+2].[Mo+4].[c-]1[c-][c-][cH-][c-]1.[c-]1[c-][c-][cH-][c-]1
active: [1] 91.6% | [2] 93.5% | [3] 93.5% | [4] 92.2% | [5] 92.9% | [6] 91.2%

CC(C)(C)NC(=O)CCl
inactive: [1] -9.6% | [2] -1.35% | [3] -6.1% | [4] -10.2% | [5] 7.45% | [6] -7.85%

CCOP(=O)(OCC)C1CCC(=O)O1 (stereo unspecified)
inactive: [1] -14.2% | [2] -20.2% | [3] -14% | [4] 12.4% | [5] 10.6% | [6] 10.6%

Cc1ccc(OP(Oc2ccc(C)cc2)Oc2ccc(C)cc2)cc1
inactive: [1] 32.8% | [2] 10.7% | [3] -6.35% | [4] -31.6% | [6] 31.5%

C[N+](C)(C)CCP(=O)([O-])O
inactive: [1] -3.3% | [2] 0% | [3] 1.55% | [5] -3.1% | [6] 5.45%

O=C1CC2OCC=C3CN4CCC56c7ccccc7N1C5C2C3CC46 (stereo unspecified)
inactive: [1] 9.65% | [2] 2.3% | [3] 4.15% | [5] 8.9% | [6] -9.25%

COc1ccc2c(c1O)C1=CC(=O)CCC13CCN(C)C3C2 (stereo unspecified)
inactive: [1] -5.6% and 4.1% | [2] -6.65% and -22.6% | [3] 8.05% and 18.8% | [4] 3% and 8.05% | [6] 1.4% and 0.55%

O=C1CC2OCC=C3CN4CCC56c7ccccc7N1C5C2C3CC46 (stereo unspecified) (tested in a mixture with another compound)
inactive: [1] 25% and 2.65% and 6.9% | [2] -7.15% and 22.6% and -14.6% | [3] -15.7% and -7.3% and -9.45% | [5] 3.35% and 5.1% and -9.9% | [6] 5.7% and 9.45% and 10.1%

CC(C)(Cl)[N+](=O)[O-]
inactive: [1] -3.35% | [2] -13.3% | [3] 6.65% | [5] -5.45% | [6] 16.6%

Cc1nn(C)pc1P(C)(=S)n1nc(N(C)C)np1 (stereo unspecified)
inactive: [1] -2.65% | [2] -19.1% | [3] 0.65% | [4] 0.2% | [6] -7.75%

O=P(O)(O)C(O)c1ccccc1 (stereo unspecified)
inactive: [1] -20.1% | [2] -31.9% | [3] -15.4% | [4] -1.9% | [6] 17.6%

COC1OC2COC(c3ccccc3)OC2C2N=C(N)N([N+](=O)[O-])C12OS(C)(=O)=O (stereo unspecified)
inactive: [1] -4.8% | [2] -5.4% | [3] -12.2% | [4] -21.1% | [6] 3.75%

NNc1cccc2c1CCC(N)C2 (stereo unspecified)
inactive: [1] -0.35% | [2] 21.7% | [3] 6.35% | [5] 5% | [6] 9.65%

Clc1cc[c]([Pb]([Cl])([Cl])[c]2ccc(Cl)cc2)cc1
inactive: [1] 22.9% | [2] 17% | [3] 27.9% | [5] 36.5% | [6] 13.7%

COP(=O)(OC)C(=O)c1ccccc1
inactive: [1] -11.6% | [2] -17.2% | [4] -31.9% | [5] -23.8% | [6] -16.1%

[Br][Hg][CH]1CCC2CCCC1O2 (stereo unspecified)
active: [1] 99.5% | [2] 99.2% | [4] 99% | [5] 99.3% | [6] 99.5%

C1=C/CCC2NC2C/C=C/CCC/1 (stereo unspecified)
inactive: [1] -6.8% | [2] -20.4% | [4] -18.4% | [5] -22.8% | [6] -19.6%

O=C1CC2(CCNCC2)C(=O)N1N1CCOCC1
inactive: [1] 19.6% | [2] -0.15% | [3] 5.4% | [5] 2.6% | [6] 6%

S=C=NCc1ccccc1
inactive: [1] -1.55% | [2] 2.65% | [4] -12.9% | [5] 0.85% | [6] 1.9%

CN1C(=O)NC(C)(c2cccc(N(CCCl)CCCl)c2)C1=O (stereo unspecified)
inactive: [1] 5.5% | [2] 24.2% | [3] 10.8% | [4] 8.2% | [5] -13.9% | [6] 27.6%

Nc1nc(N)[nH]c(=O)n1
inactive: [1] -20.1% | [2] -12.5% | [3] -39% | [4] -29.4% | [5] -36.4% | [6] -40%

O=P(N1CCOCC1)(N1CC1)N1CC1
inactive: [1] 15.4% | [2] -7.35% | [3] -0.15% | [5] 9% | [6] 34.7%

CCCCCCCNC(=O)CBr
inactive: [1] 44% | [2] 26.2% | [3] 33.4% | [4] 4.75% | [6] 46.5%

Clc1cc[c]([Sn]([Cl])([c]2ccc(Cl)cc2)[c]2ccc(Cl)cc2)cc1
active: [1] 98.5% | [2] 98.5% | [3] 98.8% | [4] 97.7% | [6] 98.3%

Cc1cc(-c2ccccc2)cc(C)[n+]1CC[n+]1c(C)cc(-c2ccccc2)cc1C
inactive: [1] -14.9% | [2] -10.7% | [3] -5.85% | [5] 3.4% | [6] -19.4%

c1ccc(-c2ccc[n+](CCC[n+]3cccc(-c4ccccn4)c3)c2)nc1
inactive: [1] 2.9% | [2] 2.45% | [3] -15.2% | [4] -8.45% | [6] 6.25%

O=c1[nH]cc(CCl)c(=O)[nH]1
inactive: [1] 3.2% | [2] -17.2% | [3] 6.3% | [4] 25.9% | [6] -0.15%

COc1cc(C(CC(C)=O)c2cc3c(cc2OC(C)=O)OCO3)cc(OC)c1OC (stereo unspecified) (tested in a mixture with another compound)
inactive: [1] 5.1% | [2] 8.6% | [4] 2.45% | [5] 5.15% | [6] 23.8%

Nc1ccc(C(=O)Nc2ccc([As](=O)(O)O)cc2)cc1
inactive: [1] 4.35% | [2] 11.4% | [3] 7.8% | [5] 5.4% | [6] 23.9%

CCOP(=O)(OCC)/C(C#N)=C/c1cn(C)cn1
inactive: [1] -3.35% | [2] 1.95% | [4] -16.1% | [5] -4.65% | [6] -21.8%

CC1(C)CN=C(Nc2ccc(F)c(F)c2)S1
inactive: [1] 4.3% | [2] 3.8% | [4] 15.3% | [5] -12.8% | [6] -19.6%

[Cu+2].[O-]c1ccc2ccccc2c1N=Nc1ccccc1.[O-]c1ccc2ccccc2c1N=Nc1ccccc1
inactive: [1] -70.1% | [2] -13.1% | [4] -15.9% | [5] 2.4% | [6] -12.2%

COc1ccc(CC2c3cc(OC)c(OC)cc3CCN2C)cc1OC (stereo unspecified)
inactive: [1] -3.6% and -11.2% | [2] -5.2% and -18.4% | [3] -8.1% and -8.4% | [5] 12.7% and -3.45% | [6] 8.4% and 1.7%

N.O=S(=O)(O)O.[Al]
inactive: [1] 6.55% | [2] 7.45% | [3] 4.85% | [4] -3.8% | [5] -5.1% | [6] -2.4%

COC1/C=C/C=C(/C)Cc2cc(O)c(Cl)c(c2)N(C)C(=O)CC(OC(=O)C(C)C)C2(C)OC2C(C)C2CC1(O)NC(=O)O2 (stereo unspecified)
inactive: [1] -9.05% | [2] -11.2% | [3] -15.8% | [4] -9.15% | [6] -53%

CC[n+]1c(-c2ccccc2)c2cc(N)ccc2c2ccc(N)cc21 (tested in a mixture with another compound)
active: [1] 98.5% | [2] 88.8% | [5] 74.9% | [6] 85.5%
inactive: [4] 54.5%

O=C(SCC(NSc1ccccc1[N+](=O)[O-])C(=O)O)c1ccccc1 (stereo unspecified)
active: [1] 88.5% | [3] 75.4%
inactive: [2] 56.6% | [5] 6.5% | [6] 47.9%

[Se]c1nc(N2CCOCC2)ncc1-c1ccccc1
inactive: [1] -18% | [2] 0.5% | [3] -17.2% | [5] -3.3% | [6] 9%

C=CCc1cc(C=C(C#N)C#N)cc(OC)c1O
inactive: [1] -0.15% | [2] -2.85% | [3] 10.7% | [4] 23.1% | [6] 11.7%

CCN(CC)CCc1ccccn1
inactive: [1] -13.4% | [2] -15.5% | [3] -7% | [4] -8.8% | [6] 5.5%

COC(C(=O)C(O)C(C)O)C1Cc2cc3cc(OC4CC(OC(C)=O)C(OC5CC(O)C(OC)C(C)O5)C(C)O4)cc(O)c3c(O)c2C(=O)C1OC1CC(OC2CC(OC3CC(C)(O)C(OC(=O)C(C)C)C(C)O3)C(O)C(C)O2)C(O)C(C)O1 (stereo unspecified)
inactive: [1] 1.55% and 17.7% | [2] -5.45% and 28.8% | [3] -24.6% and 17.3% | [4] 52.5% and 58% | [6] 1.2% and 17.1%

C(=C/P(c1ccccc1)c1ccccc1)/P(c1ccccc1)c1ccccc1
inactive: [1] 4.05% | [2] 8.95% | [3] 1.9% | [5] 2.75% | [6] 2.7%

C1=CC(N2CCOCC2)CC1 (stereo unspecified)
inactive: [1] -24.2% | [2] 30.2% | [3] 1.75% | [5] -30.4% | [6] 2.25%

CCC(Cl)COP(=O)(OCC(Cl)CC)O/C(C)=C(\C)OP(=S)(OCC(Cl)CC)OCC(Cl)CC (stereo unspecified)
active: [1] 86.5% | [2] 93.2% | [4] 99.2% | [5] 98.8% | [6] 96.8%
